This note sets out measurements from publication PMC7819943, “Rice protein-binding microarrays: a tool to detect cis-acting elements near promoter regions in rice”.

In all, about 39,000 sequences were measured (“fluorescence intensity (a.u.)”: median about 4,300, highest 2% from about 39,000 on). Shown is part of a subset that was picked to be rich in the highest values.

This assay has as its target T1, OsSMF1 (Oryza sativa, UniProt Q6ZLB0 1-436).
T1 sequence: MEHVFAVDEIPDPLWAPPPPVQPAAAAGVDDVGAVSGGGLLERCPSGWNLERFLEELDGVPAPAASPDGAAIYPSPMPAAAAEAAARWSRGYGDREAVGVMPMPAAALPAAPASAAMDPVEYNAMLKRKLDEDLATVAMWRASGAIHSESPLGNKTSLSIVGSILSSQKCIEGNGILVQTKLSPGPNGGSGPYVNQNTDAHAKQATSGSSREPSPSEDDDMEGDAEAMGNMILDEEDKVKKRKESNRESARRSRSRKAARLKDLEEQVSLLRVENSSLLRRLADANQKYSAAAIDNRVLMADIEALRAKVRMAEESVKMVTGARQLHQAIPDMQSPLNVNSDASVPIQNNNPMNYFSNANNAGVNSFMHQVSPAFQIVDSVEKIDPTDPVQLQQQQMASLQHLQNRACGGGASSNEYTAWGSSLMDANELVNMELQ
The assay is described as follows: protein-binding microarray (RPBM); PBS, 2% BSA, 51.3 ng/ul salmon testes DNA, 50 uM zinc acetate, 200 nM TF, 25 C, 1 h; high values mean tight binding. The following applies: protein: recombinant; tags: N-terminal polyhistidine and DsRed monomer fusion (pET32a); chain copies: 2; label: CyDye5-dUTP incorporated in the synthesized complementary strand; 3' TTTTT single-stranded linker to array surface; dsDNA, one strand shown. The essentials:
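Polyhistidine-tagged DsRed fusions of transcription factors, joined at the N-terminus, were expressed in E. coli BL21-CodonPlus and isolated on Ni–NTA. They were incubated at 200 nM for 1 h at 25 °C on a custom Agilent array, double-stranded and BSA-blocked, in PBS with 2% BSA, salmon testes DNA and 50 µM zinc acetate. The binding signal is per-feature fluorescence intensity (arbitrary units) read on an Axon 4000B scanner after washing.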
Turning to “GCGAGCAGTCGATGTCCTCGATGACGATGATGGACTTGCTCGGAGTCACCTAGTGCAG”, the binding signal was 4140 fluorescence intensity (a.u.). To “TCAGCTGGCATGCATGGCAACATATATATGGCTGGAAGTACGGAGTCACCTAGTGCAG” belongs 40000 fluorescence intensity (a.u.). As for “CGGTGATCCCATACTTGGCACGTACACGTGCCCTCTTGATCGGAGTCACCTAGTGCAG”, the figure is 6030 fluorescence intensity (a.u.); as for “TATCCATGGTGTTTAACAATATATCACTGGATACACGTGTCGGAGTCACCTAGTGCAG”, 9700 fluorescence intensity (a.u.); as for “ATCCACGTGGCAATGTATTAATCCAGTCAGCAACATCTCACGGAGTCACCTAGTGCAG”, 12400 fluorescence intensity (a.u.). Turning to “CTTGGCCGTGGCCGCTGACATGGCATCACCTCATCCGCAACGGAGTCACCTAGTGCAG”, the binding signal was 4320 fluorescence intensity (a.u.). Consider “TGTTGATGGCGTCATTATTTACATGGTATGGTGCATTTGGCGGAGTCACCTAGTGCAG”, for which the binding signal is 14600 fluorescence intensity (a.u.). To “ATTCCAATTCCAGCTCAATGCTGCACGGAATCTCCTCTTCCGGAGTCACCTAGTGCAG” belongs 4140 fluorescence intensity (a.u.); to “TTCTGTAACATAGGCTAACGTCAACGTGGCATTCATTTTGCGGAGTCACCTAGTGCAG”, 13200 fluorescence intensity (a.u.); to “CTGCACTACGCCGCAGACGAACTGACGTGGTCGTATAAAACGGAGTCACCTAGTGCAG”, 5790 fluorescence intensity (a.u.). As for “TAAAGAAAGAAAAGACATTAATAAAGCAGCAAAGAAAAGACGGAGTCACCTAGTGCAG”, the figure is 46000 fluorescence intensity (a.u.).

Turning to “AAGATAAATGGTTAAACCTTATATGTGAAACCAGAGAAAACGGAGTCACCTAGTGCAG”, the binding signal was 21100 fluorescence intensity (a.u.). “GTCTTTCCGAGTGGTGGCGGCGGTGGCTGATCTGCTTGTGCGGAGTCACCTAGTGCAG”: the binding signal was 3420 fluorescence intensity (a.u.). Turning to “TAGTTTCACTTATTATTTATTTCAGTAAAAGAAAGTTTCCCGGAGTCACCTAGTGCAG”, the binding signal is 3690 fluorescence intensity (a.u.). As for “GGGTGAAGCGTCGCGCGGCGCGCCGTGGCGTGGCGTGGCGCGGAGTCACCTAGTGCAG”, the figure is 6090 fluorescence intensity (a.u.); as for “CTAGTTCGCCTTCCACGTACGCACTTGGCGTCGTATCTGCCGGAGTCACCTAGTGCAG”, 6440 fluorescence intensity (a.u.); as for “CATAATATGGTAGTGTTGTTTCTCATGCAAGTATTGGCGTCGGAGTCACCTAGTGCAG”, 3160 fluorescence intensity (a.u.). “AAATTTGATCCTCGCACACCAGCTCAGCTACAGATGACATCGGAGTCACCTAGTGCAG”: the binding signal was 4230 fluorescence intensity (a.u.). To “CCGTTTCCGAATCTCGAGGCGCAAGAGGCCATCGAACGGCCGGAGTCACCTAGTGCAG” belongs 38300 fluorescence intensity (a.u.).

Turning to “TCCTCTTGCCTCCTCCGCTGAGGCAGCCAGTGCGTGCGCCCGGAGTCACCTAGTGCAG”, the binding signal was 3360 fluorescence intensity (a.u.). To “CTCCTTGACAACCAGCACCGATCCCTGAGTCACCCAACGACGGAGTCACCTAGTGCAG” belongs 6120 fluorescence intensity (a.u.). To “TCCTTCCATACTGTATAAATACTTTGAAATTCTAATATAGCGGAGTCACCTAGTGCAG” belongs 44200 fluorescence intensity (a.u.); to “GATTCGCGTCCTCCGTTTGCTTCGCTTCTTCTTCTAGAACCGGAGTCACCTAGTGCAG”, 3490 fluorescence intensity (a.u.). As to “TCTACTGCAATTAGTTGATTCAGCTAGTAGCAAACATAATCGGAGTCACCTAGTGCAG”, the binding signal is 54800 fluorescence intensity (a.u.). To “TATGAAAGTTTTCGATGTGATGTAATGTGATGGAAAGTTACGGAGTCACCTAGTGCAG” belongs 3140 fluorescence intensity (a.u.); to “ATGATCAGATACACACTCTGGCTTGGCTTGTAGCTGCAACCGGAGTCACCTAGTGCAG”, 50400 fluorescence intensity (a.u.).

On to “GAGAATTTGCTACTAATTGACTTACCAATTTGGAATTTACCGGAGTCACCTAGTGCAG”, for which the binding signal is 46100 fluorescence intensity (a.u.). As for “CAGAATATTTTGTCAGTCACTCTTGATCACTCTAGCAACACGGAGTCACCTAGTGCAG”, the figure is 3980 fluorescence intensity (a.u.); as for “CTCCTACATGCACTCCCCTCTACAAAACCACAACCAGCATCGGAGTCACCTAGTGCAG”, 3600 fluorescence intensity (a.u.); as for “CAGTTGACAAATGACAACCGGCACGTTTGCAACATGCAAGCGGAGTCACCTAGTGCAG”, 3220 fluorescence intensity (a.u.). As for “TCCGTTGAGATCAGCACTTTCTAGCAGCTGTACAAGAGACCGGAGTCACCTAGTGCAG”, the figure is 3740 fluorescence intensity (a.u.). To “TGGTTCAAAATGTAAACATTAGTTAAATGGTGATCCAAAGCGGAGTCACCTAGTGCAG” belongs 49900 fluorescence intensity (a.u.).

Take “ACTATAATTCATGGGATTATGTGCCAGCAGTCATAATATCCGGAGTCACCTAGTGCAG”: the binding signal was 3180 fluorescence intensity (a.u.). To “GGAGGAAAATGGCCCTGATCAGCATCAGGGCAAGTACTATCGGAGTCACCTAGTGCAG” belongs 3200 fluorescence intensity (a.u.); to “CATCCCCAAACTCCGCCGCCGCCGCCGTCACCGCCGCTCGCGGAGTCACCTAGTGCAG”, 3700 fluorescence intensity (a.u.); to “AAGCTTACAACATGTTCTATAATTTATTTAATTCTACAAACGGAGTCACCTAGTGCAG”, 45700 fluorescence intensity (a.u.). As for “TTGTTAATTACCGCGATTGATGTCGAGCTTGCATTTTGATCGGAGTCACCTAGTGCAG”, the figure is 3540 fluorescence intensity (a.u.). Take “AGATTGCCATCGGACGCAGTAAAACGTGTCACTACCCCACCGGAGTCACCTAGTGCAG”: the binding signal is 7590 fluorescence intensity (a.u.).

For “TCCCTCCTCCCCGTCGTCACAAGCCACGTCATCGATCCGCCGGAGTCACCTAGTGCAG”, the binding signal is 40000 fluorescence intensity (a.u.). As for “GAAATCTGAACAACCAAGTTACTACTGTACTTATGTTAGTCGGAGTCACCTAGTGCAG”, the figure is 20700 fluorescence intensity (a.u.). As for “CTGTATTCATTAGGGTGGGACTGTATACTATAGTTATTATCGGAGTCACCTAGTGCAG”, the figure is 3190 fluorescence intensity (a.u.); as for “CCCCTCCGCCTCGTCCCCATCGGCCACTGCCACCACCGCCCGGAGTCACCTAGTGCAG”, 3700 fluorescence intensity (a.u.).
